Data from PubChem BioAssay (EPA / NIEHS).
Active and inactive are the calls of the source. Rule for the calls: active = hit-call score of the fitted dose curve at least 0.9, where 1 is the maximum; inactive = score below 0.9.

What was measured:
[1] = read-out: Monokine induced gamma interferon (MIG), CXCL9 (gene 4283); assay: BSK_hDFCGF_MIG: BioMAP Diversity Plus: hDFCGF Assay for Monokine induced gamma interferon (MIG) Biomarker Activity (AID 2283063); conditions: primary human foreskin fibroblasts; actives raise or lower the signal
In short: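 MIG signal, determined by ELISA, reflects 24 h chemical exposure of human skin primary fibroblasts. DMSO serves as negative control and baseline.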

[2] = read-out: Matrix Metallopeptidase 1 (MMP1), MMP1 (gene 4312); assay: BSK_hDFCGF_MMP1: BioMAP Diversity Plus: hDFCGF Assay for Matrix Metallopeptidase 1 (MMP1) Biomarker Activity (AID 2283064); conditions: primary human foreskin fibroblasts; actives raise or lower the signal
In short: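 Primary human foreskin fibroblasts in the hDFCGF system were dosed with test chemical, and MMP1 was measured by ELISA 24 h later. Values come from bidirectional curve fitting against the DMSO baseline.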

[3] = read-out: Vascular cell adhesion molecule 1 (VCAM1), VCAM1 (gene 7412); assay: BSK_hDFCGF_VCAM1: BioMAP Diversity Plus: hDFCGF Assay for Vascular cell adhesion molecule 1 (VCAM1) Biomarker Activity (AID 2283065); conditions: primary human foreskin fibroblasts; actives raise or lower the signal
In short: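 Cells are dosed, cultured for 24 h, then VCAM-1 is quantified by ELISA; signal increases and decreases are both fitted relative to DMSO.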

[4] = read-out: Plasminogen activator inhibitor-1 (PAI1), SERPINE1 (gene 5054); assay: BSK_hDFCGF_PAI1: BioMAP Diversity Plus: hDFCGF Assay for Plasminogen activator inhibitor-1 (PAI1) Biomarker Activity (AID 2283066); conditions: primary human foreskin fibroblasts; actives raise or lower the signal
In short: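 Human foreskin fibroblasts in the hDFCGF system were dosed with compound for 24 h; PAI-1 was quantified by ELISA. Bidirectional curve fitting used DMSO as negative control and baseline.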

[5] = read-out: Intercellular Adhesion Molecule 1 (ICAM1), ICAM1 (gene 3383); assay: BSK_KF3CT_ICAM1: BioMAP Diversity Plus: KF3CT Assay for Intercellular Adhesion Molecule 1 (ICAM1) Biomarker Activity (AID 2283067); conditions: primary human keratinocytes with fibroblasts; actives raise or lower the signal
In short: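 Dose the keratinocyte/fibroblast co-culture, wait 24 h, measure ICAM-1 by ELISA, then fit increases or decreases against DMSO. Cytotoxicity is checked in parallel cultures by SRB total-protein staining.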

[6] = read-out: Interferon-gamma inducible Protein 10 (IP10), CXCL10 (gene 3627); assay: BSK_KF3CT_IP10: BioMAP Diversity Plus: KF3CT Assay for Interferon-gamma inducible Protein 10 (IP10) Biomarker Activity (AID 2283068); conditions: primary human keratinocytes with fibroblasts; actives raise or lower the signal
In short: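 In a primary skin co-culture of keratinocytes and fibroblasts, IP-10 is quantified by ELISA at 24 h after dosing. SRB staining of parallel wells monitors overt toxicity. Curves are fitted both directions against DMSO.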

[7] = BSK_KF3CT_SRB: Viability Assessment in the BioMAP Diversity Plus: KF3CT Assay (AID 2283069); conditions: primary human keratinocytes with fibroblasts
In short: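 Human primary keratinocyte plus foreskin fibroblast co-culture exposed to chemicals for 24 h. Total protein measured by 0.1% sulforhodamine B staining after 10% TCA fixation, read at 560 nm; bidirectional fitting versus DMSO baseline.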

[8] = read-out: Interleukin-1 alpha (IL1a), IL1A (gene 3552); assay: BSK_KF3CT_IL1a: BioMAP Diversity Plus: KF3CT Assay for Interleukin-1 alpha (IL1a) Biomarker Activity (AID 2283070); conditions: primary human keratinocytes with fibroblasts; actives raise or lower the signal
In short: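 Human keratinocyte plus foreskin fibroblast primary co-culture, sampled 24 h after chemical dosing. IL-1a measured by ELISA; responses fitted bidirectionally against DMSO baseline (negative control), so gain or loss of signal both count.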

[9] = read-out: TIMP metallopeptidase inhibitor 2 (TIMP2), TIMP2 (gene 7077); assay: BSK_KF3CT_TIMP2: BioMAP Diversity Plus: KF3CT Assay for TIMP metallopeptidase inhibitor 2 (TIMP2) Biomarker Activity (AID 2283071); conditions: primary human keratinocytes with fibroblasts; actives raise or lower the signal
In short: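 Human primary keratinocyte/foreskin fibroblast co-culture dosed with chemical and sampled at 24 h. TIMP-2 levels quantified by ELISA; bidirectional fitting against DMSO negative control as baseline.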

[10] = read-out: C-C motif chemokine 2 (Homo sapiens) (UniProt P13500); assay: BSK_KF3CT_MCP1: BioMAP Diversity Plus: KF3CT Assay for Monocyte Chemoattractant Protein 1 (MCP1/CCL2) Biomarker Activity (AID 2283073); conditions: primary human keratinocytes with fibroblasts; actives raise or lower the signal
In short: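 Keratinocytes and foreskin fibroblasts were co-cultured, dosed with chemical, and sampled 24 h later. MCP-1 was quantified by ELISA, and the endpoint was analyzed with bidirectional fitting using DMSO as negative control.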

[11] = read-out: Matrix Metallopeptidase 9 (MMP9), MMP9 (gene 4318); assay: BSK_KF3CT_MMP9: BioMAP Diversity Plus: KF3CT Assay for Matrix Metallopeptidase 9 (MMP9) Biomarker Activity (AID 2283074); conditions: primary human keratinocytes with fibroblasts; actives raise or lower the signal
In short: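 Keratinocyte plus foreskin fibroblast human primary skin co-culture was dosed with chemical and MMP-9 was quantified by ELISA 24 h later. Bidirectional curve fitting used DMSO as negative control and activity baseline.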

[12] = read-out: urokinase plasminogen activator (uPA), PLAU (gene 5328); assay: BSK_KF3CT_uPA: BioMAP Diversity Plus: KF3CT Assay for urokinase plasminogen activator (uPA) Biomarker Activity (AID 2283075); conditions: primary human keratinocytes with fibroblasts; actives raise or lower the signal
In short: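 Human keratinocyte plus foreskin fibroblast primary co-culture exposed to chemical for 24 h. uPA levels were quantified by ELISA, and activity was fitted bidirectionally against a DMSO negative-control baseline.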

CD40, CD40 (gene 958) = assay: BSK_LPS_CD40: BioMAP Diversity Plus: LPS Assay for CD40 Biomarker Activity (AID 2283076); conditions: primary human HUVEC with PBMC; actives raise or lower the signal
In short: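 CD40 signal, measured by ELISA, is fitted in both directions relative to DMSO vehicle. The system is an LPS-driven human vascular primary co-culture of endothelial cells and PBMC, sampled 24 h after compound addition.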

[13] = read-out: E-selectin (Homo sapiens) (UniProt P16581); assay: BSK_LPS_Eselectin: BioMAP Diversity Plus: LPS Assay for Eselectin Biomarker Activity (AID 2283077); conditions: primary human HUVEC with PBMC; actives raise or lower the signal
In short: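 Signal of E-selectin, detected by ELISA, served as the endpoint; cells were umbilical vein endothelium with PBMC, read 24 h after treatment. DMSO defined baseline, and both increases and decreases were fitted.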

[14] = read-out: Interleukin-8 (IL8), CXCL8 (gene 3576); assay: BSK_LPS_IL8: BioMAP Diversity Plus: LPS Assay for Interleukin-8 (IL8) Biomarker Activity (AID 2283078); conditions: primary human HUVEC with PBMC; actives raise or lower the signal
In short: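 Endothelial cells and PBMC from human donors are co-cultured, treated with chemicals and LPS, then assayed for IL-8 by ELISA after 24 h. Parallel SRB staining (0.1% SRB after 10% TCA fixation, 560 nm) flags cytotoxicity.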

[15] = BSK_LPS_SRB: Viability Assessment in the BioMAP Diversity Plus: LPS Assay (AID 2283079); conditions: primary human HUVEC with PBMC;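 note: total protein by sulforhodamine B absorbance as a cytotoxicity measure; measured one day after compound addition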
In short: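 Overt cytotoxicity was gauged by sulforhodamine B total-protein staining in a primary human vascular endothelial and mononuclear cell co-culture 24 h post-dosing. Activity was fitted in both directions relative to DMSO.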

[16] = read-out: Interleukin-1 alpha (IL1a), IL1A (gene 3552); assay: BSK_LPS_IL1a: BioMAP Diversity Plus: LPS Assay for Interleukin-1 alpha (IL1a) Biomarker Activity (AID 2283080); conditions: primary human HUVEC with PBMC; actives raise or lower the signal
In short: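 Measured: IL-1 alpha via ELISA at 24 h in LPS-activated human umbilical vein endothelium–PBMC co-culture. Baseline: DMSO, bidirectional fitting.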

[17] = read-out: Monocyte Chemoattractant Protein-1 (MCP1), CCL2 (gene 6347); assay: BSK_LPS_MCP1: BioMAP Diversity Plus: LPS Assay for Monocyte Chemoattractant Protein-1 (MCP1) Biomarker Activity (AID 2283081); conditions: primary human HUVEC with PBMC; actives raise or lower the signal
In short: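 LPS-stimulated HUVEC/PBMC co-culture; chemical, 24 h; MCP-1 by ELISA; bidirectional fit vs DMSO; cytotoxicity via SRB (0.1% stain, 10% TCA fix, 560 nm) in parallel wells.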

[18] = BSK_LPS_PGE2: BioMAP Diversity Plus: LPS Assay for Prostaglandin E2 (PGE2) Biomarker Activity (AID 2283082); conditions: primary human HUVEC with PBMC; actives raise or lower the signal
In short: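 HUVEC plus PBMC co-culture stimulated with LPS; secreted PGE2 quantified by ELISA 24 h after chemical dosing. Activity fitted bidirectionally against DMSO as negative control and baseline; parallel SRB total-protein staining served as cytotoxicity check.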

[19] = read-out: Transforming growth factor beta 1 (TGFb1), TGFB1 (gene 7040); assay: BSK_KF3CT_TGFb1: BioMAP Diversity Plus: KF3CT Assay for Transforming growth factor beta 1 (TGFb1) Biomarker Activity (AID 2283072); conditions: primary human keratinocytes with fibroblasts; actives raise or lower the signal
In short: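 Human keratinocyte plus foreskin fibroblast primary co-culture, dosed with chemical for 24 h. TGF-b1 quantified by ELISA. Activity fitted bidirectionally against DMSO negative control as baseline.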

Measured: outcome

E-selectin (Homo sapiens), sequence (P16581 whole entry, looked up): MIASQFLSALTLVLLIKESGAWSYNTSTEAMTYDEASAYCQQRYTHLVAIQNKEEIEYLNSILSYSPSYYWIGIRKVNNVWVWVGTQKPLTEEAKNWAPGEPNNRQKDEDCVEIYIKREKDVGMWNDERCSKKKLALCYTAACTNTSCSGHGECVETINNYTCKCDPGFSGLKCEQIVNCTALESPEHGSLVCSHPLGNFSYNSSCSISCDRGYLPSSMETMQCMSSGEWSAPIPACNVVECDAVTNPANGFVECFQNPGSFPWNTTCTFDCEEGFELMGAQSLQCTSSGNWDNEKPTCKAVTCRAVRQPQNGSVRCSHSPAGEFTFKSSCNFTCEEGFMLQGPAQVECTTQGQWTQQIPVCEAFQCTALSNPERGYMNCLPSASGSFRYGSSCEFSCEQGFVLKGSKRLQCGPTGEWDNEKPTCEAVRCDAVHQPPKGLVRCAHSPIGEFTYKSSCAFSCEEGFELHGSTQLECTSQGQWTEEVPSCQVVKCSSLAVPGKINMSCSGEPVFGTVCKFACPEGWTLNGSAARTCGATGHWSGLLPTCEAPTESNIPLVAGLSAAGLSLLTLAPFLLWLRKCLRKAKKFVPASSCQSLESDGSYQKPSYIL

CCCCCCCCN(C)C
inactive: [1] | [2] | [3] | [4] | [5] | [6] | [7] | [8] | [9] | [10] | [11] | [12] | CD40, CD40 (gene 958) | [13] | [14] | [15] | [16] | [17] | [18]

NCC(F)(F)C(F)(F)C(F)(F)C(F)(F)F
inactive: [1] | [2] | [3] | [4] | [5] | [6] | [7] | [8] | [9] | [10] | [11] | [12] | CD40, CD40 (gene 958) | [13] | [14] | [15] | [16] | [17] | [18]

CC(C)C(=O)Nc1ccc([N+](=O)[O-])c(C(F)(F)F)c1
inactive: [1] | [2] | [3] | [4] | [5] | [6] | [7] | [8] | [9] | [10] | [11] | [12] | CD40, CD40 (gene 958) | [13] | [14] | [15] | [16] | [17] | [18]

O=C(O)[C@H](O)[C@@H](O)C(=O)O
inactive: [1] | [2] | [3] | [4] | [5] | [6] | [7] | [8] | [9] | [19] | [10] | [11] | [12] | CD40, CD40 (gene 958) | [13] | [14] | [15] | [16] | [17] | [18]
